From the OligoGym collection come the findings set out here.
Also: reference of the scale not given here.

For one experiment, the target named is LPAR3. As to the kind of experiment: pooled miR-30 sensor sort-seq; sequence = guide strand. As to conditions: shRNA.
Consider TTCCTGTCCAGTCATCGACAGT, for which the sensor-assay potency score (higher = more potent) was -1.5.
Still for that read-out and setting: the same measure for TTGGCTAATACTATCCTCTATG: -0.824; for TTGACAGTCAAAGTTTTTGAAA: -1.6.
On to TTGCAGACTGCACCTTGGCTAA, for which the sensor-assay potency score (higher = more potent) is -1.28.
Still for that read-out and setting: the same measure for ATGAGGTTGGACACTGTCCAGA: -1.36; for TTGACGTACACGTAGATCCGCA: 0.439; for TTGTAGGAGTAGATGATGGGGT: -0.155.
Still for that read-out and setting: the same measure for TAAATTAGCCAACAGGTAGTAG: -0.542.
On the same count and under the same terms, as for TTCTGTTTTTGATCACTGCCGC, the figure is -0.331.
Turning to TTCCTCTTGACGTACACGTAGA, the sensor-assay potency score (higher = more potent) is -0.848.
The same measure, in the same setting: as for TAAGACAGTCATCACCGTCTTC, the figure is -0.295; as for TTAAACATCAGGAATACATAGG, -0.219.

The target of another experiment is LRCH2. The description is as above. Conditions: shRNA.
In the case of TTGTTCATCTATTTGATCCTTC, the sensor-assay potency score (higher = more potent) stood at 0.648.
In turn, TTCTTCTCATTGTAAATCCTGG registered a sensor-assay potency score (higher = more potent) of -0.64.
The sequence TTGCAATGGATTGTTATCCAAA yielded a sensor-assay potency score (higher = more potent) of -1.31.
TTCATTGCCACTTGAACTCTTC showed a sensor-assay potency score (higher = more potent) of 0.503.
For TTAAACATATCTGTGCTGGTGG, the sensor-assay potency score (higher = more potent) amounted to 0.402.
On the same count and under the same terms, the same measure for TATTACTTGTAAATGATGCAGC: 0.387.
Still for that read-out and setting: as for TTCATCTATTTGATCCTTCTGA, the figure is 0.249.
Same read-out and setting: the same measure for TTTATTACAAGAGAAATCCAGC: -0.214; for TTTATTATTACTGACGACCAAA: -1.09.
For the sequence TATCCATTCTGCAACATGCTTG, the sensor-assay potency score (higher = more potent) was -0.471.
Still for that read-out and setting: as for TACTTGTAAATGATGCAGCTTT, the figure is 0.0854; as for TTCATCTGCTGAGACACTCTTT, 0.135.
